The values below come from the supplement of paper PMC9588786.

Molecules are shown by their SMILES. ± gives the standard deviation of the averaged measurements.
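Note: viability read as CCK-8 absorbance at 450 nm in cells co-exposed to the GPX4 inhibitor RSL3, relative to a 0.01% DMSO vehicle control.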

This experiment deals with HT-1080. Nature of the experiment: relative cell viability with RSL3 co-treatment (fraction of control); higher = stronger protection from RSL3-induced ferroptosis (higher viability). The settings on record: 10 µM.
For the molecule `CO[C@@H](C(=O)N1Cc2[nH]nc(NC(=O)c3ccc(N4CCN(C)CC4)cc3)c2C1)c1ccccc1`, the relative cell viability came to 0.507 ± 0.1.
The same measure for `O=C(Nc1cccnc1)c1cc(-c2ccnc(F)c2)ccc1OCc1ccccc1`: 0.627 ± 0.06; for `CN(C)CCCn1cc(C2=C(c3c[nH]c4ccccc34)C(=O)NC2=O)c2ccccc21`: 0.837 ± 0.045.
In the case of `CCC(=O)Nc1cccc(Oc2nc(Nc3ccc(N4CCN(C)CC4)cc3OC)ncc2Cl)c1`, the relative cell viability stood at 0.803 ± 0.097.
The same measure for `Nc1nc(Nc2ccc(S(N)(=O)=O)cc2)nn1C(=O)c1c(F)cccc1F`: 0.53 ± 0.095; for `CN(C)Cc1cccc(N=C(c2ccccc2)c2c(O)[nH]c3cc(C(=O)N(C)C)ccc23)c1`: 0.79 ± 0.044.
On to `CCN1CCN(Cc2ccc(Nc3ncc(F)c(-c4cc(F)c5nc(C)n(C(C)C)c5c4)n3)nc2)CC1`, for which the relative cell viability amounted to 0.42 ± 0.026.
Consider `C=CC(=O)Nc1ccc2ncnc(Nc3cccc(Br)c3)c2c1`, for which the relative cell viability was determined as 0.593 ± 0.055.
The same measure for `COc1cc(CCc2cc(NC(=O)c3ccc(N4CC(C)NC(C)C4)cc3)n[nH]2)cc(OC)c1` (stereo not drawn): 0.673 ± 0.14; for `C[C@@H]1COCCN1c1cc(C2([S@](C)(=N)=O)CC2)nc(-c2cc[nH]c3nccc2-3)n1`: 0.777 ± 0.06; for `Cc1nc(N)sc1-c1ccnc(Nc2ccc(N3CCOCC3)cc2)n1`: 0.6 ± 0.095.
Under `O=c1ccc2ccc(O)c(O)c2o1` [Daphnetin] stands 0.85 ± 0.017; under `CNC(=O)c1cc(Oc2ccc(NC(=O)Nc3ccc(Cl)c(C(F)(F)F)c3)c(F)c2)ccn1` [Regorafenib (BAY 73-4506)], 0.483 ± 0.086; under `Oc1cccc(-c2nc(N3CCOCC3)c3oc4ncccc4c3n2)c1`, 0.75 ± 0.044.
As for `CN1CCCN(C(=O)c2cccc(-c3ccc(/C=C4/C(=O)Nc5ccc(Cl)cc54)o3)c2)CC1`, the relative cell viability was found to be 0.743 ± 0.061.
For the molecule `NC1(Cc2ccc(Cl)cc2)CCN(c2ncnc3[nH]ccc23)CC1`, the relative cell viability is 0.473 ± 0.25.
Under `COCC(=O)NC/C=C/c1ccc2ncnc(Nc3ccc(Oc4ccc(C)nc4)c(C)c3)c2c1` stands 0.647 ± 0.095.
Consider `CNc1nc(Nc2cnn([C@H]3CCN(C4COC4)C[C@@H]3F)c2Cl)ncc1C(F)(F)F`, for which the relative cell viability came to 0.617 ± 0.032.
For `COc1cccc(-n2c(=O)[nH]c3cc(Cl)n(-c4ccc(-c5cccc(OC)c5O)cc4)c3c2=O)c1`, the relative cell viability came out at 0.807 ± 0.081.
Under `N#C/C(=C\c1ccc(O)c(O)c1)C(=O)NCc1ccccc1` [AG-490 (Tyrphostin B42)] stands 0.55 ± 0.12; under `CC(C)(C#N)c1ccc(N2C(=O)OCc3cnc4ccc(-c5cnc6ccccc6c5)cc4c32)cc1`, 0.45 ± 0.18.
On to `COCCOc1cnc2ccn([C@H](C)c3nnc4c(F)cc(-c5cnn(C)c5)cn34)c(=O)c2c1`, for which the relative cell viability came out at 0.7767 ± 0.0058.
Turning to `CO[C@H]1CC[C@H](N2C(=O)CNc3ncc(-c4ccc(C(C)(C)O)nc4)nc32)CC1`, the relative cell viability is 0.733 ± 0.091.
Under `Clc1ccc(Nc2nnc(Cc3ccncc3)c3ccccc23)cc1` [Vatalanib (PTK787) 2HCl] stands 0.827 ± 0.047; under `CC(C)NC[C@@H](C(=O)N1CCN(c2ncnc3c2[C@H](C)C[C@H]3O)CC1)c1ccc(Cl)cc1` [Ipatasertib (GDC-0068)], 0.697 ± 0.12.
With `CCN(CC)CCCC(C)Nc1nc(C)cc(Nc2ccc3nc(C)cc(N)c3c2)n1` (stereo not drawn), the relative cell viability came to 0.583 ± 0.15.
Under `CNC(=O)Nc1ccc(-c2nc(N3CC4CCC(C3)O4)c3cnn(C4CCC5(CC4)OCCO5)c3n2)cc1` stands 0.483 ± 0.14; under `CCn1c(N)c(C(=O)NC)c(=O)c2ccc(C#CC(C)(O)COC)nc21` (stereo not drawn), 0.89 ± 0.16; under `N[C@@H]1CCCN(c2c(/C=C3\SC(=O)NC3=O)cccc2-c2ccccc2)C1`, 0.697 ± 0.13.
Consider `C[C@@H](Oc1cc(-c2cnn(C3CCNCC3)c2)cnc1N)c1c(Cl)ccc(F)c1Cl`, for which the relative cell viability turned out to be 0.7 ± 0.026.
The same measure for `CC(C)CC(NC(=O)C(Cc1ccccc1)NC(=O)C(CCC(N)=O)NC(=O)C(Cc1ccc(O)cc1)NC(=O)C(C)NC(=O)CNC(=O)C(CCCCN)NC(=O)C(Cc1c[nH]c2ccccc12)NC(=O)C(NC(=O)C(Cc1c[nH]c2ccccc12)NC(=O)C(CCCCN)NC(=O)CNC(=O)C(CC(N)=O)NC(=O)C(CCC(=O)O)NC(=O)C(Cc1c[nH]c2ccccc12)NC(=O)C(NC(=O)C(Cc1c[nH]c2ccccc12)NC(=O)C(CO)NC(=O)CNC(=O)C1CCCN1C(=O)C(Cc1c[nH]c2ccccc12)NC(=O)C(CCC(N)=O)NC(=O)C(Cc1ccccc1)NC(=O)CNC(=O)C(N)Cc1c[nH]cn1)C(C)O)C(C)O)C(=O)NC(CCCCN)C(=O)NCC(=O)NCC(=O)NCC(=O)NCC(=O)NC(CO)C(=O)NC(CCCNC(=N)N)C(=O)NC(CCCNC(=N)N)C(=O)NC(CCCNC(=N)N)C(=O)NC(CCCNC(=N)N)C(=O)NC(CCCNC(=N)N)C(=O)NC(CCCNC(=N)N)C(=O)NC(CCCNC(=N)N)C(=O)NC(CCCNC(=N)N)C(=O)NC(CCCNC(=N)N)C(=O)O` (stereo not drawn): 0.7133 ± 0.0058; for `COc1ccc(-c2nc(N3CCOCC3)c3sc(CN(C)c4ncc(C(=O)NO)cn4)cc3n2)cn1`: 0.577 ± 0.15; for `CC(C)(O)CNc1ncc(-c2ccnc(Nc3ccnc(Cl)c3)n2)c(CC2CC2)n1`: 0.503 ± 0.031.
Take `CN1CCN(c2ccc3nc(-c4c(N)c5c(F)cccc5[nH]c4=O)[nH]c3c2)CC1` [Dovitinib (TKI-258) Dilactic Acid]: the relative cell viability was determined as 0.563 ± 0.25.
Take `Cc1ccc(-n2nc(C(C)(C)C)cc2NC(=O)Nc2ccc(OCCN3CCOCC3)c3ccccc23)cc1` [Doramapimod (BIRB 796)]: the relative cell viability amounted to 0.57 ± 0.03.
Under `O=C(/C=C/c1ccc2ccccc2n1)c1ccncc1` stands 0.64 ± 0.075; under `Cn1cc(-c2ccc3ncc(Cc4ccc5ncccc5c4)n3n2)cn1`, 0.727 ± 0.11; under `Oc1ccc(-c2nc(-c3ccc(F)cc3)c(-c3ccncc3)[nH]2)cc1`, 0.717 ± 0.05.
